Ten compounds from publication PMC5540273 (PLoS ONE, 2017) can be followed below.

Each structure is given as a SMILES string.

Conditions in all cases: concentration: 1 μM, replicates: in singlicate; n = 1
The test system of assay [1] is CDK8.
Assay [2] has as its system CDK9.
The test system of assay [3] is CDKL1.
In assay [4] the test system is CDKL2.
In assay [5] the test system is CDKL3.
Assay [6] deals with CDKL5.
The test system of assay [7] is CHEK1.
The test system of assay [8] is CHEK2.
Assay [9] has as its system CIT.
The test system of assay [10] is CLK1.
Assay [11] concerns CLK2.
Assay [12] relates to CLK3.
Assay [13] relates to CLK4.
For assay [14], the system named is CSF1R-autoinhibited.
Assay [15] has as its system CSF1R.
In assay [16] the test system is CSK.
Assay [17] has as its system CSNK1A1L.
The test system of assay [18] is CSNK1A1.
Assay [19] deals with CSNK1D.
The subject of assay [20] is CSNK1E.
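Further: KINOMEscan kinase panel screen.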

On to `COC(=O)Nc1nc2ccc(Oc3ccc(NC(=O)Nc4cc(C(F)(F)F)ccc4F)cc3)cc2[nH]1.Cl` [GW654607], for which the “%Inh” value is recorded as 84% in assay [1]; 0% in assay [2]; 21% in [3]; 96.7% in [4]; 100% in [5]; 0% in assay [6]. In addition, the “%Inh” value in assay [7] came out at 0%; in [8] it was 16%; in assay [9], 87%; in assay [10], 52%; in [11] it was 0%; in assay [12], 0%. For the same compound, the “%Inh” value in assay [13] amounted to 48%; in assay [14] it was 30%; in assay [15], 99.8%; in assay [16], 0%; in assay [17], 0%; in assay [18], 0%. The results for the “%Inh” value in [19] and in assay [20] were 0% and 13%, respectively.
For `COc1cc(Nc2ccnc3cc(-c4ccncc4)ccc23)cc(OC)c1OC.Cl` [GW494610], the “%Inh” value in assay [1] stood at 43%; in assay [2], 0%; in [3], 100%; in assay [4], 8%; in assay [5], 11%; in assay [6], 0%. Further, the “%Inh” value in assay [7] came to 0%; in [8] it was 0%; in assay [9] it was 41%; in assay [10], 9%; in [11], 0%; in assay [12] it was 0%. In addition, the “%Inh” value in assay [13] is given as 29%; in assay [14], 22%; in assay [15] it was 49%; in assay [16], 79%; in [17], 18%; in [18] it was 11%. The “%Inh” value in assay [19] turned out to be 46%; in assay [20], 38%.
With `O=C(Nc1n[nH]c2nc(-c3ccccc3O)ccc12)C1CC1` [SB-711880], the “%Inh” value is 0% in assay [1]; 0% in [2]; 42% in [3]; 98.5% in assay [4]; 17% in assay [5]; 0% in [6]. The “%Inh” value worked out at 3% in [7]; 0% in assay [8]; 0% in assay [9]; 66% in [10]; 16% in assay [11]; 0% in [12]. For the same compound, the “%Inh” value in [13] was determined as 11%; in assay [14] it was 16%; in [15] it was 0%; in [16] it was 0%; in [17], 76%; in assay [18], 25%. For the same compound, the “%Inh” value in assay [19] and in assay [20] was 0% in each case.
For the compound `COC(=O)Nc1nc2ccc(Oc3ccc(CC(=O)Nc4cc(C(F)(F)F)ccc4F)cc3)cc2[nH]1` [GW680903], the “%Inh” value in assay [1] is 0%; in assay [2], 0%; in [3], 2%; in assay [4], 14%; in assay [5], 0%; in assay [6], 0%. The “%Inh” value stood at 0% in assay [7]; 20% in [8]; 68% in assay [9]; 24% in assay [10]; 0% in assay [11]; 0% in assay [12]. Besides, the “%Inh” value in assay [13] is reported as 3%; in assay [14], 50%; in assay [15] it was 71%; in [16] it was 0%; in assay [17], 0%; in assay [18], 0%. The “%Inh” value in [19] and in assay [20] was 0% each time.
As for `O=C1NC(=O)C(c2ccccc2Cl)=C1Nc1cccc(Cl)c1` [SB-342409], the “%Inh” value was found to be 0% in assay [1]; 0% in assay [2]; 16% in assay [3]; 11% in assay [4]; 0% in assay [5]; 0% in assay [6]. The “%Inh” value in [7] is recorded as 7%; in assay [8], 0%; in assay [9] it was 7%; in assay [10] it was 54%; in [11], 73%; in assay [12] it was 7%. In addition, the “%Inh” value in assay [13] was 28%; in [14], 0%; in assay [15] it was 33%; in assay [16] it was 0%; in assay [17] it was 9%; in [18], 0%. Further, the “%Inh” value in assay [19] is given as 16%; in assay [20], 17%.
Take `O=C(Nc1n[nH]c2nc(-c3ccccc3)ccc12)C1CC1` [SB-708999]: the “%Inh” value in assay [1] came out at 36%; in [2], 0%; in assay [3], 2%; in assay [4], 88%; in assay [5], 10%; in [6], 0%. Moreover, the “%Inh” value in assay [7] is 0%; in assay [8], 0%; in assay [9], 7%; in assay [10], 86%; in assay [11] it was 0%; in assay [12], 1%. For the same compound, the “%Inh” value is given as 0% in [13]; 36% in assay [14]; 0% in assay [15]; 0% in assay [16]; 15% in assay [17]; 0% in assay [18]. The entries for the “%Inh” value in assay [19] and in [20] were 13% and 0%, respectively.
On to `CC(=O)Nc1cn2nc(Oc3cccc(NC(=O)c4cccc(C(F)(F)F)c4)c3)ccc2n1`, for which the “%Inh” value in [1] amounted to 70%; in [2], 0%; in [3], 48%; in assay [4], 44%; in assay [5] it was 6%; in assay [6], 0%. Besides, the “%Inh” value in assay [7] came out at 0%; in [8], 0%; in assay [9], 99.8%; in assay [10], 5%; in assay [11] it was 13%; in assay [12], 54%. For the same compound, the “%Inh” value in assay [13] is recorded as 0%; in [14], 82%; in [15], 100%; in assay [16] it was 44%; in assay [17], 21%; in assay [18] it was 12%. In addition, the “%Inh” value is 4% in assay [19] and 44% in assay [20].
Turning to `CCOc1nccc(-c2c(-c3ccc(F)cc3)ncn2C2CCNCC2)n1` [SB-249175], the “%Inh” value in assay [1] was determined as 25%; in assay [2], 1%; in assay [3] it was 1%; in assay [4], 0%; in assay [5], 17%; in [6], 7%. Moreover, the “%Inh” value in assay [7] turned out to be 0%; in assay [8], 16%; in [9], 10%; in assay [10], 0%; in assay [11] it was 0%; in assay [12], 11%. Further, the “%Inh” value was determined as 100% in assay [13]; 31% in [14]; 28% in assay [15]; 0% in assay [16]; 45% in [17]; 97.4% in assay [18]. Moreover, the “%Inh” value in assay [19] was 95.3%; in [20] it was 99.4%.
In the case of `N#Cc1cnc2cc(-c3cnc(CNCCN4CCOCC4)s3)ccc2c1Nc1ccc(Oc2ccccc2)cc1` [GW664114], the “%Inh” value in assay [1] worked out at 10%; in assay [2], 0%; in assay [3], 0%; in assay [4], 61%; in [5], 0%; in [6] it was 29%. Also, the “%Inh” value in assay [7] came out at 0%; in assay [8], 82%; in assay [9], 22%; in assay [10] it was 40%; in [11], 0%; in assay [12] it was 0%. For the same compound, the “%Inh” value in assay [13] is recorded as 95.2%; in assay [14], 17%; in assay [15] it was 19%; in assay [16], 96.7%; in assay [17], 7%; in [18], 0%. In addition, the “%Inh” value in [19] was found to be 0%; in [20], 39%.
For `COC(=O)Nc1nc2cc(Oc3ccc(NC(=O)Nc4cccc(SC)c4)cc3)ccc2[nH]1.Cl` [GW697999], the “%Inh” value was determined as 47% in assay [1]; 0% in [2]; 21% in assay [3]; 86% in assay [4]; 0% in assay [5]; 0% in [6]. Moreover, the “%Inh” value in assay [7] is 2%; in assay [8], 28%; in assay [9] it was 98%; in assay [10], 19%; in assay [11] it was 32%; in assay [12], 23%. Moreover, the “%Inh” value in assay [13] is 24%; in assay [14], 53%; in [15] it was 99.6%; in assay [16], 0%; in assay [17] it was 6%; in assay [18], 0%. Also, the “%Inh” value in assay [19] is 17%; in assay [20], 22%.
